In all, about 320,000 compounds went through this assay and about 7,600 (2.4%) were called active. Another 3% or so got no clear call; they are omitted. Calls follow the shape of the dose curve; as a rule, active = well fitted activation curve with a large enough effect; inconclusive = small, poorly fitted or top-dose-only effect; inactive = no such curve, though single readings can be large or run the other way. What follows is part of a selection rich in actives, with near analogues and random picks from the rest. Entries that show only a call come without a potency.
Test: qHTS Assay for NPC1 Promoter Activators; also: nearly all actives have a fitted effect of over 60% in size;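 as to activation: reporter is driven by a mutant NPC1 promoter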
Conditions: Huh7 NPC1 promoter luciferase reporter, 24 h; series mostly up to 9.22 µM
How it was run: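 Stable NPC1-promoter luciferase Huh7 line; cpd (DMSO) 24 h, 37 °C, 5% CO2; Amplite luciferase reagent 10 min RT; luminescence readout. qHTS format.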
Potency is read from the fitted curve at half-maximal effect.

Row | SMILES | Potency
1 | Cc1ccc(C(=O)c2c(NC(=O)c3ccccc3)sc(C)c2C)cc1 | inactive
2 | CN(CC(=O)Nc1ccc(F)cc1)CC(=O)N1CCCCC1 | inactive
3 | Cc1ccccc1NC(=O)C1CCN(C(=O)NC2CCCCC2)CC1 | inactive
4 | COc1ccc(-n2ncc3c(N4CCCc5ccccc54)ncnc32)cc1 | 501 nM (active)
5 | COc1ccc(F)cc1C(=O)COC(=O)c1n[nH]c(=O)c2ccccc12 | inactive
6 | O=C(Nc1ccccc1F)c1ccc(S(=O)(=O)N2CCCCCC2)cc1 | inactive
7 | O=C(/C=C/c1ccco1)NC(=S)Nc1ccccc1Br | inactive
8 | Cc1nc2cc(NC(=O)Nc3cccc(F)c3)ccc2n1C | 100 nM (active)
9 | CCC(=O)Nc1ccc(C(=O)Nc2cc(C)on2)cc1 | inactive
10 | CC1CCN(C(=O)COC(=O)c2cc(=O)[nH]c3ccccc23)CC1 | 3550 nM (active)
11 | CCNC(=O)N1CCN(S(=O)(=O)c2ccc3c(c2)OCCCO3)CC1 | inactive
12 | O=C(CCc1nc(-c2ccccc2)no1)Nc1cccc(C(=O)NC2CC2)c1 | inactive
13 | CCC(=O)Nc1ccc2nn(-c3ccc(F)cc3)nc2c1 | 355 nM (active)
14 | CC(OC(=O)/C=C/c1ccccc1)C(=O)NC1CCCCC1C (stereo not given) | inactive
15 | COc1ccc(CNC(=O)COC(=O)c2c(C)nn(-c3ccccc3)c2C)cc1OC | inactive
16 | CCCn1c(N)c(C(=O)CSc2nnc3n2CCCCC3)c(=O)[nH]c1=O | inactive
17 | COc1ccc(Br)cc1C(=O)NC(=S)Nc1cc(-c2nc3ccccc3[nH]2)ccc1C | inactive
18 | c1ccc2cc(CCCc3cc4ccccc4cn3)ncc2c1 | inactive
19 | O=C(Nc1ccc(Br)cn1)c1ccc([N+](=O)[O-])cc1Cl | 2000 nM (active)
20 | CN(CC(=O)Nc1cccc(F)c1)C(=O)CC1CCCC1 | inactive
21 | C=C(C)C(=O)Nc1cccc(C2=NOC3(C2)C[C@H](C(N)=O)N(C(=O)C(c2ccccc2)c2ccccc2)C3)c1 (stereo not given in full) | inactive
22 | CCCCSc1nnc(-c2ccc(C)cc2)o1 | 794 nM (active)
23 | O=C(Nc1nnc(-c2ccccc2F)s1)c1ccccc1F | 1580 nM (active)
24 | CCN(CC)S(=O)(=O)c1ccc(OC)c(NC(=O)CCc2c(C)noc2C)c1 | inactive

Row | SMILES | Potency
25 | C=C(C)CNc1cc(S(=O)(=O)N2CCOCC2)ccc1Oc1ccccc1 | inactive
26 | CCCCc1ccc(NC(=S)N2CCCC(CO)C2)cc1 (stereo not given) | 1580 nM (active)
27 | C=CCN1C(=O)C(Cc2cccc(Cl)c2)S/C1=N/N=C/c1ccco1 (stereo not given) | inactive
28 | CCCCc1ccc(NC(=S)NCCCN2CCOCC2)cc1 | inactive
29 | COc1ccc(-c2nn(-c3ccccc3)cc2/C=C\C(=O)Nc2ccc(C(=O)O)cc2)cc1 | inactive
30 | O=C(Cc1cccs1)Nc1ccc([N+](=O)[O-])cc1 | inactive
31 | O=C(Nc1cccnc1)c1noc2c1CCCCC2 | 2510 nM (active)
32 | O=C(O)/C=C/c1ccc2c(c1)OCCO2 | inactive
33 | Cn1c(NC(=O)c2ccccc2)nc2ccccc21 | 2820 nM (active)
34 | COc1ccc(NC(=O)CN(C)C(=O)c2cc(C3CC3)nn2-c2ccccc2)cc1 | inactive
35 | COc1ccc(OC)c(-c2csc(NC(=O)COC(=O)C3CC3)n2)c1 | inactive
36 | Cc1ccc(C(=O)Nc2ccc(NC(=O)c3cccs3)cc2)c(C)c1 | inactive
37 | Cc1cc(C)c(CN2CCN(C(=O)Cn3ccc(NC(=O)OCc4ccccc4)nc3=O)CC2)c(C)c1 | inactive
38 | CCCOc1ccc(C(=O)NCCc2ccccc2)cc1 | 447 nM (active)
39 | O=C(CSc1nnc(Nc2ccccc2)s1)Nc1cccnc1Cl | inactive
40 | CCOc1ccc(C(=O)CCC(=O)NC2=NCCS2)cc1 | inactive
41 | CSc1ccccc1OCc1cc(C(=O)N(C)CCc2c(C)n[nH]c2C)no1 | inactive
42 | Nc1cc(N)nc(SCC(=O)Nc2cccc(S(=O)(=O)N3CCCCC3)c2)n1 | inactive
43 | CCC1(CC)NC(=O)N(CC(=O)OCC(=O)c2cc(C)c(C)cc2C)C1=O | inactive
44 | CC(Sc1nnc(-c2cccs2)n1C1CC1)C(=O)NCC1CCCO1 (stereo not given) | inactive
45 | CC1CCCN(C(=O)c2cc(-c3ccco3)nc3ccccc23)C1 (stereo not given) | inactive
46 | CC(C)(C)OC(=O)N[C@H](C(=O)OC(C)(C)C)c1ccc(Br)cc1 | inactive
47 | O=C(/C=C(O)/C=C/c1ccc(O)cc1)/C=C/c1ccc(O)cc1 | inactive
48 | COc1ccc(NC(=O)COC(=O)c2n[nH]c3ccccc23)c(OC)c1 | inactive

Row | SMILES | Potency
49 | COc1cccc(N2CCN(CC(=O)Nc3ccnn3C3CCCC3)CC2)c1 | inactive
50 | NS(=O)(=O)c1ccc(N2C(=O)C3C4CC(C(Br)C4Br)C3C2=O)cc1 (stereo not given) | inactive
51 | O=C(CCNS(=O)(=O)c1ccccc1)NCCSc1ccc(Br)cc1 | inactive
52 | COc1cc(C(=O)Nc2ncccc2C)ccc1OCC(=O)N1CCOCC1 | inactive
53 | Cc1ccc(F)cc1NC(=O)CSCc1c(C)noc1C | inactive
54 | O=C(CNC(=O)c1ccc2ccccc2c1)Nc1ncccc1O | inactive
55 | O=C(CCNC(=O)c1ccc(Cl)cc1)NC1CCCc2ccccc21 (stereo not given) | inactive
56 | O=C(OCC(=O)N1CCCCCC1)c1cnc(Cl)c(Cl)c1 | inactive
57 | O=C(CSC(=S)N1CCOCC1)c1ccccc1 | 501 nM (active)
58 | CC1(C)C(c2cccs2)=[N+]([O-])C2(CCCCC2=O)N1O (stereo not given) | inactive
59 | COCCn1c(=NC(=O)c2ccccc2[N+](=O)[O-])sc2cc(S(C)(=O)=O)ccc21 | inactive
60 | COc1ccc(C(=O)Nc2ccccc2C(=O)N/N=C/c2ccc(O)c(OC)c2)cc1 | inactive
61 | CC(C#N)(NC(=O)CN1CCN(S(=O)(=O)c2cc(C(F)(F)F)ccc2Cl)CC1)C1CC1 (stereo not given) | inactive
62 | COC(=O)[C@@H]1CCCN1C(=O)c1cc(COc2cccc3cccnc23)on1 | inactive
63 | CNc1nc(SC)nc(N(C#N)CC(=O)OC)n1 | inactive
64 | COc1ccc(NS(=O)(=O)c2cccc(C(=O)NCCc3ccc(S(N)(=O)=O)cc3)c2)cc1 | inactive
65 | Cc1cccc(NC(=O)NC(=S)NC(=O)c2ccccc2)c1 | inactive
66 | Brc1ccc2nc(N3CCCC3)sc2c1 | 2000 nM (active)
67 | O=C1C=C(c2cccc(Br)c2)C[C@@H](c2ccc(F)cc2)C1 | inactive
68 | O=C(CSC(=S)N1CCCCC1)c1c(F)cccc1F | 1120 nM (active)
69 | O=C(N/N=C/c1ccc([N+](=O)[O-])cc1)c1c[nH]c2ccccc12 | inactive
70 | CCOC(=O)Cc1csc(SCC(=O)Nc2ccc(C)cc2F)n1 | inactive
